Each structure is given as a SMILES string. Several values for one entry are separate records, joined by “and”; a condition that tells them apart may be missing. Equal entries are not always repeated. Results filed as inconclusive are left out. A call without a number means that no potency is given here. Where a structure was tested more than once in an assay, its records may differ in their call. Activity calls are given as the source filed them. Unless noted, the call rests on the fitted dose curve; in most records, active means well fitted activation curve with a large enough effect in the repeat runs; inconclusive means weak or mixed curves, or effect the other way; inactive means no such curve, though single readings can be large or run the other way.

The nature of the first test: qHTS assay to identify small molecule antagonists of the estrogen related receptor signaling pathway with the pleiotropic PPARgamma coactivator (PGC) from Tox21 10K library - cell viability counter screen (AID 1224840; active means well fitted cell-killing curve with a large enough effect in the repeat runs, not every such curve was filed as active; further: nearly all actives have a fitted effect of over 40% in size; further: potency means the concentration at half of the fitted maximal effect). The following applies: PGC/ERR reporter cells viability, CellTiter-Fluor, 17.5 h; series mostly up to 92.4 µM. The essentials:
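Following seeding of 2,000 PGC/ERR cells/well and 6 hours' incubation, test compounds were delivered in DMSO. The plates then sat 17.5 hours at 37 C before a fluorogenic live-cell protease reagent (CellTiter-Fluor) was read after 30 min.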
On the technique in general: Quantitative high-throughput screening tests each substance at several concentrations.
For `O=C(N/N=C/c1ccc([N+](=O)[O-])o1)c1cc([N+](=O)[O-])cc([N+](=O)[O-])c1O`, the Potency is 11.9 µM (active). Same read-out and setting: for `CCC(C)(C)c1ccc(O)c(C(C)(C)CC)c1` the value was 53.9 µM (active) and inactive. For `O=C(Cc1ccccc1)c1ccccc1`, the Potency result was “inactive”. For the molecule `O=C(O)C(F)(F)C(F)(F)C(F)(F)C(F)(F)C(F)(F)F`, the Potency entry is “inactive”. As for `CN1CC[C@]23c4c5ccc(O)c4O[C@H]2[C@@H](O)C=C[C@H]3[C@H]1C5`, the Potency result was “inactive”.

In the case of `ClCc1ccccc1Cl`, the Potency entry is “inactive”. Turning to `CN(C1CCCCC1)C1CCCCC1`, the Potency result was “inactive”. Consider `C=C(Cl)Cl`, for which the Potency entry was “inactive”. Turning to `N#CC(C#N)=Cc1ccc(O)c(O)c1`, the Potency result is “inactive”. On to `CCOc1cccc(C2(N3CCN(c4ccccc4)CC3)CCC(C)CC2)c1` (stereo not drawn), for which the Potency entry is “inactive”.

Another test is described as follows: qHTS assay to identify small molecule antagonists of the estrogen related receptor signaling pathway with the pleiotropic PPARgamma coactivator (PGC) from Tox21 10K library (AID 1224841; call rule not given here; further: actives are mostly falling curves and most rising ones were filed inactive; nearly all actives have a fitted effect of over 50% in size; further: potency means the concentration at half of the fitted maximal effect). The following applies: PGC/ERR reporter cell line, ONE-Glo luciferase, 18 h; series mostly up to 92.4 µM. The procedure, abridged: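 qHTS antagonist format: PGC/ERR cells, 2k/well, compound in DMSO by pin transfer after 6 h attachment, 18 h treatment at 37 C, One-Glo luminescence read at 30 min.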
Consider `CCCCOC(=O)CCC(=O)OCCCC`, for which the Potency entry is “inactive”. With `CCCSP(=S)(OCC)Oc1ccc(SC)cc1` (stereo not drawn), the Potency result is “inactive”.

Consider `C[C@@H]1C[C@@H]([C@H](O)CC2CC(=O)NC(=O)C2)C(=O)[C@@H](C)C1`, for which the Potency is 682 nM (active) and 433 nM (active) and 531 nM (active).

Turning to `O=C=NC1CCCCC1`, the Potency result was “inactive”. For `C1CS1`, the Potency was 19.8 µM (active). Still for that read-out and setting: for `O=C(N[C@H]1CN2CCC1CC2)c1ccc2c(c1)OCCO2` the value was “inactive”; for `CCOP(=S)(S)OCC`, “inactive”; for `CCOC(=O)c1cncn1C(C)c1ccccc1` (stereo not drawn), “inactive”.

Regarding `N#CC(C#N)=C(C#N)C#N`, the Potency was 1.8 µM (active). Regarding `COc1cc(C[C@@H](C)N)c(OC)cc1Br`, the Potency is 31.5 µM (active). With `CC1(C)CC(=O)CC(C)(C)N1[O]`, the Potency entry was “inactive”. As to `CC(C)(C)N(NC(=O)c1ccc(Cl)cc1)C(=O)c1ccccc1`, the Potency entry was “inactive”. Regarding `O=[N+]([O-])O[C@H]1CO[C@H]2[C@@H]1OC[C@H]2O[N+](=O)[O-]`, the Potency entry is “inactive”.

For the molecule `CCC(C)(C)c1ccc(O)c(C(C)(C)CC)c1`, the Potency was 60.4 µM (active) and inactive. Consider `ClCc1ccccc1Cl`, for which the Potency result was “inactive”. As to `C=C(Cl)Cl`, the Potency result was “inactive”.

The next test in a line: qHTS assay to identify small molecule agonists of the estrogen related receptor signaling pathway with the pleiotropic PPARgamma coactivator (PGC) from Tox21 10K library (AID 1224842). Further: nearly all actives have a fitted effect of over 15% in size. The following applies: PGC/ERR reporter cell line, luciferase ONE-Glo, 18 h; series mostly up to 92.4 µM. The procedure, abridged: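 PGC/ERR reporter cells (NTP line) were seeded 2,000 per well, rested 6 h at 37 C/5% CO2, then pin-dosed with compounds in DMSO for 18 h at 37 C; luciferase read by One-Glo luminescence after 30 min at room temperature.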
For `CCCCOC(=O)CCC(=O)OCCCC`, the Potency result was “inactive”. Regarding `CCCSP(=S)(OCC)Oc1ccc(SC)cc1` (stereo not drawn), the Potency entry is “inactive”. Consider `C[C@@H]1C[C@@H]([C@H](O)CC2CC(=O)NC(=O)C2)C(=O)[C@@H](C)C1`, for which the Potency result was “inactive”. Take `O=C=NC1CCCCC1`: the Potency result was “inactive”.

With `C1CS1`, the Potency entry is “inactive”. For the molecule `O=C(N[C@H]1CN2CCC1CC2)c1ccc2c(c1)OCCO2`, the Potency result was “inactive”. For `CCOP(=S)(S)OCC`, the Potency result was “inactive”. `CCOC(=O)c1cncn1C(C)c1ccccc1` (stereo not drawn): the Potency result was “inactive”. In the case of `N#CC(C#N)=C(C#N)C#N`, the Potency entry was “inactive”. As for `COc1cc(C[C@@H](C)N)c(OC)cc1Br`, the Potency entry is “inactive”. As for `CC1(C)CC(=O)CC(C)(C)N1[O]`, the Potency result is “inactive”. For the molecule `CC(C)(C)N(NC(=O)c1ccc(Cl)cc1)C(=O)c1ccccc1`, the Potency result is “inactive”. With `O=[N+]([O-])O[C@H]1CO[C@H]2[C@@H]1OC[C@H]2O[N+](=O)[O-]`, the Potency result is “inactive”. Same read-out and setting: for `CCC(C)(C)c1ccc(O)c(C(C)(C)CC)c1` the value was “inactive”; for `CN1CC[C@]23c4c5ccc(O)c4O[C@H]2[C@@H](O)C=C[C@H]3[C@H]1C5`, “inactive”; for `ClCc1ccccc1Cl`, “inactive”. For the molecule `C=C(Cl)Cl`, the Potency result was “inactive”.
